Among the data in article PMC12864922, “TDP-43 directly inhibits mRNA accumulation in neurites through modulation of mRNA stability” are binding signal values, retold here.

To fix the notation:
B1: ENSMUSG00000022095.20|Fam160b2 (ssRNA)
RNA: GGGAGUUCUACAGUCCGACGAUCGCUUCGAUAUCCGCAUGCUAGGUGGGGGAAGAUUCCUGCCUGUGUACUUCUGCCCACGGGCAGUCUCCUGCCUGGCCAUGCUGCCACUCUGUCCUCCAUGCCGGGGACUUCAGCUGCAGGACACCUCACCUGUUGACCCCACGAGCUGAGGUUUCAAGGAGGUGCUGGCUCCUAAGGCAGUGGUAUUCUUGGAGCCUUUUAGAGGAGCUAGAGGAUGGCCAGUGAGCGCCUAGAUGCUGCCCUGCAUGUGUUGCGUGACUAUCUCUGCUAUAUUGUGACCCUCUUGCGGUCGCACUAGUGUGGAAUUCUCGGGUGUCAAGG
B2: ENSMUSG00000058297.107|Spock2|69:74 (ssRNA)
RNA: GGGAGUUCUACAGUCCGACGAUCGCUUCGAUAUCCGCAUGCUAUGAGGCAGGACCUGUACACACAGCAAGGCUUACUAUCCGUCUCCUGACAUCCGAAGAGCUCGUCGCAGCACACACUAAUGGCCCUUGGGCUGCACGUGGUUAAGCAUAGCUGUCUCUGUGGCCCAACACAAAGAGGUAAACUUACUUAAAACACAGGGGUUUUGUUGCUGUUUGUUUUUUGUUAGUUUGUUUGUUGAUAAUUGGAUUGAGGAGUUAAUCCUCUGUCACAAUGUCAAAAGCAUGGACAUCCCUGAUAGAUUCUCUUGCGGUCGCACUAGUGUGGAAUUCUCGGGUGUCAAGG
B3: ENSMUSG00000061578.1365|Ksr2|224:228 (ssRNA)
RNA: GGGAGUUCUACAGUCCGACGAUCGCUUCGAUAUCCGCAUGCUACAGGACAGCCCAGCUUCCCACUCCAGACAUGUUGUUCUUACAUCUCUGACCCAGUGAUCUUUCUAGGGGUCUGUCACAUGUCCCAACAGGUGGACAGCUCUCCAAGUCACCAACCUGAGGAAAAUAUCCCUCCUUGUAAAAAGGCUUUCUCUUUGUAAAUGAUUCUGUUGCCUUUUUCUAAACACAAAGUAUAUAUACCUAUAAAUGCUAUAUAUAUUAUAUAACACAAUAUACAUAAAGACUACUUCUUGUACAGCCCUCUCUUGCGGUCGCACUAGUGUGGAAUUCUCGGGUGUCAAGG
B4: ENSMUSG00000004113.365|Cacna1b (ssRNA)
RNA: GGGAGUUCUACAGUCCGACGAUCGCUUCGAUAUCCGCAUGCUAUAUACAAAGGCACAAUACCCUGAAACUUUAACAGAGUAUUUUAUUCCAGUAGGGUAAAAUUAAACGGGACUCUUGGACUGCGCAUGUGACUGCACCCACGUUGCAACAGAGAAGGAUGUGCAUUUUGAUACUGAUGUUCUGUCUCUGUUCCAGCCCCAGCCCCCUUUUCUCUUGAGUGUUGAAUGUAUACAUUCUGUGUGGAACUACAGCUGCCUCAGACAAUCCUGGGUUGGGAAUCAUCUUUAUCCCACAUCAACAUACUCUUGCGGUCGCACUAGUGUGGAAUUCUCGGGUGUCAAGG
B5: ENSMUSG00000058297.177|Spock2 (ssRNA)
RNA: GGGAGUUCUACAGUCCGACGAUCGCUUCGAUAUCCGCAUGCUAUGUCAUCAUAUAGCUGAGAUUUGGAGUAGCCUGCUAUGAGGGCUUGCAGUUGCACUCUCUGUUCCCUGGCGAGGGUCCCCCUUGUCCCAAGGAGCAGAGGACCAGCAAGCAGCCCGUGUCUGCUCACCUUCUCCCUGACCCUCUAGGAAAUGGUUCCCUCUUGCCCCGACCAAUAGAAGGGCGUGUCCCCGAGACCCUUGUGAGGAACCACGGGGAGCUGUGACUUCCUGUGCCCAGAAGGUCCUGGAGGAGAGGCCCCACUCUUGCGGUCGCACUAGUGUGGAAUUCUCGGGUGUCAAGG
B6: ENSMUSG00000058297.112|Spock2|39:44 (ssRNA)
RNA: GGGAGUUCUACAGUCCGACGAUCGCUUCGAUAUCCGCAUGCUAUACUAUCCGUCUCCUGACAUCCGAAGAGCUCGUCGCAGCACACACUAAUGGCCCUUGGGCUGCACGUGGUUAAGCAUAGCUGUCUCUGUGGCCCAACACAAAGAGGUAAACUUACUUAAAACACAGGGGUUUUGUUGCUGUUUGUUUUUUGUUAGUUUGUUUGUUGAUAAUUGGAUUGAGGAGUUAAUCCUCUGUCACAAUGUCAAAAGCAUGGACAUCCCUGAUAGAUUAUCUCUCAACCUAGUCCCGAGUAACCAGAGCUCUUGCGGUCGCACUAGUGUGGAAUUCUCGGGUGUCAAGG
B7: ENSMUSG00000022095.12|Fam160b2|69:73 (ssRNA)
RNA: GGGAGUUCUACAGUCCGACGAUCGCUUCGAUAUCCGCAUGCUAAACUUCUCUCCACCUCCAGAAGGGCAAGUCUGAGCCAGGAGCAUGACGGGUGGGGGAAGAUUCCUGCCACACAACUUCUGCCCACGGGCAGUCUCCUGCCUGGCCAUGCUGCCACUCUGUCCUCCAUGCCGGGGACUUCAGCUGCAGGACACCUCACCUGUUGACCCCACGAGCUGAGGUUUCAAGGAGGUGCUGGCUCCUAAGGCAGUGGUAUUCUUGGAGCCUUUUAGAGGAGCUAGAGGAUGGCCAGUGAGCGCCUACUCUUGCGGUCGCACUAGUGUGGAAUUCUCGGGUGUCAAGG
B8: ENSMUSG00000028439.123|Fam219a|54:58 (ssRNA)
RNA: GGGAGUUCUACAGUCCGACGAUCGCUUCGAUAUCCGCAUGCUACUGAGGGUUGGGAAGGUAAGAUGGGCCUUAGAGAGAAGCCAGGUUUGGGGAUGCAUACACCUGUUCUCACCGGUCUCUAACCAGUGCAUCUGUCUCUCUGCCUCAUCCCCACACCGCCCUGCCACCCCCAGUCUUCUGUCUAUUGGUUCCAGGCUGGAAGCAAGAGAUAAGGCUGGCCUCCUGUGCCCCAUUGCCAUUUCACCCUAGCUCAAAGUCCAGGAGCCAGGCUUCCAGAAAGGCUCUUCAAGAGCAAGCUUAAGCUCUUGCGGUCGCACUAGUGUGGAAUUCUCGGGUGUCAAGG
B9: ENSMUSG00000042529.392|Kcnj12 (ssRNA)
RNA: GGGAGUUCUACAGUCCGACGAUCGCUUCGAUAUCCGCAUGCUAGAUCAGUCCGACUUGAGUCCCUGCCCUGCCCUGGUUAUGCAGGCUGUACGACGCAGUGUGCAUCAGUCUGAGGAGUCUGGUGGUAAGUAAGCCUCUGCAGCAGACCCUGUCGGAGGCCAUGGGGGCGUGUGUGUGUGUGUGUGUGUGUGUGUGUGUGUGUGUGUGUGUGUGUGUGUGUGAACAUGUGUGAGGGUGUGGAGGUCCCAGGGUGUGUGUAUGUGAAUGUCAGUGGCUUGGGUGCUGUGUGGAGAGAGAGAGAGCUCUUGCGGUCGCACUAGUGUGGAAUUCUCGGGUGUCAAGG
B10: ENSMUSG00000042529.398|Kcnj12 (ssRNA)
RNA: GGGAGUUCUACAGUCCGACGAUCGCUUCGAUAUCCGCAUGCUAAUGCAGGCUGUACGACGCAGUGUGCAUCAGUCUGAGGAGUCUGGUGGUAAGUAAGCCUCUGCAGCAGACCCUGUCGGAGGCCAUGGGGGCGUGUGUGUGUGUGUGUGUGUGUGUGUGUGUGUGUGUGUGUGUGUGUGUGUGUGAACAUGUGUGAGGGUGUGGAGGUCCCAGGGUGUGUGUAUGUGAAUGUCAGUGGCUUGGGUGCUGUGUGGAGAGAGAGAGAGAGAGAGAGAGAGAGAGAGAGAGAGAGAGAGAGAGAGCUCUUGCGGUCGCACUAGUGUGGAAUUCUCGGGUGUCAAGG
B11: ENSMUSG00000042529.393|Kcnj12 (ssRNA)
RNA: GGGAGUUCUACAGUCCGACGAUCGCUUCGAUAUCCGCAUGCUAUCCGACUUGAGUCCCUGCCCUGCCCUGGUUAUGCAGGCUGUACGACGCAGUGUGCAUCAGUCUGAGGAGUCUGGUGGUAAGUAAGCCUCUGCAGCAGACCCUGUCGGAGGCCAUGGGGGCGUGUGUGUGUGUGUGUGUGUGUGUGUGUGUGUGUGUGUGUGUGUGUGUGUGUGAACAUGUGUGAGGGUGUGGAGGUCCCAGGGUGUGUGUAUGUGAAUGUCAGUGGCUUGGGUGCUGUGUGGAGAGAGAGAGAGAGAGAGCUCUUGCGGUCGCACUAGUGUGGAAUUCUCGGGUGUCAAGG

The full ranking holds about 9,900 sequences; the median of “r (bound/input frequency ratio)” is about 0.7, and the highest 2% start at about 6.5. The list comes from a sample in which the highest values are over-represented; it also holds similar and randomly drawn sequences.

Chain of TDP-43 (Q13148 whole entry): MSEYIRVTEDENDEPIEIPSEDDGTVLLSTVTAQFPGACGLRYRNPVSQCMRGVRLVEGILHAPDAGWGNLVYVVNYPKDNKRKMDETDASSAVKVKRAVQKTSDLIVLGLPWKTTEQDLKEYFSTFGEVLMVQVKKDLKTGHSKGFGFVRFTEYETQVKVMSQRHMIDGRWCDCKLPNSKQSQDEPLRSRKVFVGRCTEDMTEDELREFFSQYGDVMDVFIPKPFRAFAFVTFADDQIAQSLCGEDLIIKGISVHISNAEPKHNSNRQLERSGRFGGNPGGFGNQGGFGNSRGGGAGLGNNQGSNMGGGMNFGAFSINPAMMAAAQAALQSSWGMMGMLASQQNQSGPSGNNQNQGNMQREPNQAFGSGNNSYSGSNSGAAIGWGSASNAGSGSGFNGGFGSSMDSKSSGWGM

This assay deals with TDP-43 (Homo sapiens, UniProt Q13148 1-414). In words: RNA Bind-n-Seq with designed 260-mer pool; 25 mM Tris-HCl, 150 mM KCl, 3 mM MgCl2, BSA (printed 500 mg/mL), 20 units/mL SUPERase IN; pH not stated; 500 nM RNA pool, 1 h, 4 C; TDP-43 5, 50, 500 nM; high values mean tight binding. The settings on record: protein: recombinant; tags: SBP (GST cleaved off with PreScission; pGEX-GST-SBP). In outline:
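Recombinant SBP-tagged TDP-43 at 5, 50 or 500 nM was captured on streptavidin beads, then incubated 1 h at 4 °C with 500 nM of an in vitro-transcribed 260-nt 3′ UTR oligo pool in 25 mM Tris-HCl, 150 mM KCl, 3 mM MgCl2, BSA and SUPERase IN. Bound RNA was washed, eluted with biotin, reverse transcribed, PCR-amplified and sequenced. Binding is R, each oligo's mapped-read-normalized abundance in the bound sample divided by its abundance in input. Duplicates used two independent protein batches.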
In the case of B1, the binding signal is 0.487 R (bound/input frequency ratio).
On to B2, for which the binding signal was 1.04 R (bound/input frequency ratio).
The result for B3 reads 0.125 R (bound/input frequency ratio); that for B4, 0.216 R (bound/input frequency ratio).
For the molecule B5, the binding signal was 0.086 R (bound/input frequency ratio).
For B6 the value was 1.33 R (bound/input frequency ratio); for B7, 0.253 R (bound/input frequency ratio).
Take B8: the binding signal was 0.5 R (bound/input frequency ratio).
Consider B9, for which the binding signal was 7.12 R (bound/input frequency ratio).
For B10, the binding signal was 5.26 R (bound/input frequency ratio).
Consider B11, for which the binding signal is 5.42 R (bound/input frequency ratio).
